# Measurements from PubChem BioAssay (Tox21).
# A number with no mark means an inactive call. Records with an inconclusive call do not appear. Where a call stands in place of a potency, no number is given. Activity calls are given as the source filed them. Unless noted, calls come from the whole dose curve; as a rule, active = well fitted curve in the direction sought with a large enough effect in the repeat runs; inconclusive = weak or mixed curves; inactive = no such curve, though single readings can be large; an effect the other way counts as inactive or inconclusive.
# Tests used:
# [1] = qHTS assay to test for compound auto fluorescence at 535 nm (green) in HEK293 cells (AID 720680)
# [2] = qHTS assay to test for compound auto fluorescence at 535 nm (green) in HEK293 cell free culture (AID 720682)
# Outline: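 Compounds were pin-transferred into cell-free DMEM with 10% FBS, and green fluorescence was read at excitation 485 nm and emission 535 nm. Intensities were expressed as fluorescein-equivalent values.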
# [3] = qHTS assay to test for compound auto fluorescence at 590 nm (red) in HEK293 cell free culture (AID 720683)
# Outline: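 Tox21 10K library compounds were pinned into cell-free DMEM with 10% FBS and fluorescence was read at excitation 540 nm. Activity is expressed as Rose Bengal sodium equivalency.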
# [4] = qHTS assay to test for compound auto fluorescence at 590 nm (red) in HepG2 cell free culture (AID 720684)
# Outline: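 Measured in medium alone (MEM containing 10% FBS) following pintool addition of compound; emission at 590 nm with 540 nm excitation, referenced to Rose Bengal sodium.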
# [5] = qHTS assay to test for compound auto fluorescence at 460 nm (blue) in HepG2 cell free culture (AID 720685)
# Outline: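 Compound (23 nL) or DMSO pinned into cell-free MEM with 10% FBS; blue fluorescence read at 405/460 nm excitation/emission, expressed as auto-fluorescence equivalency to triamterene.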
# [6] = qHTS assay to test for compound auto fluorescence at 535 nm (green) in HepG2 cell free culture (AID 720686)
# [7] = qHTS assay to test for compound auto fluorescence at 460 nm (blue) in HepG2 cells (AID 720687)
# Outline: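 Cells (2,000/well in MEM with 10% FBS) attached overnight at 37 C, then were exposed to compound or DMSO for 1 hr at 37 C, 5% CO2. Fluorescence read at Ex/Em 405/460 nm, expressed as triamterene-equivalent signal.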
# [8] = target: Glucocorticoid receptor (Homo sapiens) (UniProt P04150); test: qHTS assay to identify small molecule agonists of the glucocorticoid receptor (GR) signaling pathway (AID 720691; active = well fitted activation curve with a large enough effect in the signal ratio in the repeat runs, not every such curve was filed as active; the % refers to the signal ratio)
# Outline: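 GR-bla HeLa cells carrying a GRE-driven beta-lactamase reporter, exposed to compounds for 18 h at 37 C. Reporter activation read as fluorescence after 2 h with LiveBLAzer B/G FRET substrate at room temperature.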
# [9] = target: Glucocorticoid receptor (Homo sapiens) (UniProt P04150); test: qHTS assay to identify small molecule antagonists of the glucocorticoid receptor (GR) signaling pathway (AID 720692; active = well fitted inhibition curve with a large enough effect in the signal ratio in the repeat runs, not every such curve was filed as active; the % refers to the signal ratio)
# Outline: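 GR-bla HeLa cells carrying a GRE-driven beta-lactamase reporter received compound after 4 h plating, then dexamethasone (5 nM final). After 18 h at 37C, the FRET substrate was loaded for 2 h at room temperature and fluorescence read.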
# [10] = qHTS assay to identify small molecule antagonists of the glucocorticoid receptor (GR) signaling pathway - cell viability counter screen (AID 720693); note: nearly all actives have a fitted effect of over 55% in size
# [11] = qHTS assay to identify small molecule antagonists of the androgen receptor (AR) signaling pathway - cell viability counter screen (AID 743033; note: nearly all actives have a fitted effect of over 45% in size)
# [12] = qHTS assay to identify small molecule antagonists of the androgen receptor (AR) signaling pathway using the MDA cell line - cell viability counter screen (AID 743041; note: nearly all actives have a fitted effect of over 45% in size)
# Outline: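 Viability counter screen run alongside the AR antagonist reporter: cells seeded 5 h before compound, R1881 added, 16 h incubation at 37C without CO2, fluorescent CellTiter-Fluor signal quantified.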
# [13] = qHTS assay for identifying genotoxic compounds that show differential cytotoxicity against isogenic chicken DT40 cell lines with known DNA damage response pathways - wild type cell line (AID 743012); note: nearly all actives have a fitted effect of over 60% in size
# Outline: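 Wild-type DT40 cells (300/well) exposed to compounds for 40 hours at 37 C/5% CO2. Viability read by CellTiter-Glo luminescence after 30 min at room temperature.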
# [14] = qHTS assay for identifying genotoxic compounds that show differential cytotoxicity against isogenic chicken DT40 cell lines with known DNA damage response pathways - Rev3 mutant cell line (AID 743014); note: nearly all actives have a fitted effect of over 55% in size; note: potency is the fitted concentration of half-maximal effect
# [15] = qHTS assay for identifying genotoxic compounds that show differential cytotoxicity against isogenic chicken DT40 cell lines with known DNA damage response pathways - Rad54/Ku70 mutant cell line (AID 743015); note: nearly all actives have a fitted effect of over 60% in size
# [16] = target: Androgen receptor (Homo sapiens) (UniProt P10275); test: qHTS assay to identify small molecule antagonists of the androgen receptor (AR) signaling pathway (AID 743035; active = well fitted inhibition curve with a large enough effect in the signal ratio in the repeat runs, not every such curve was filed as active; the % refers to the signal ratio)
# Outline: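 HEK293 cells stably carrying UAS-beta-lactamase reporter, 2,000/well, given compounds plus R1881 agonist and incubated 16 h at 37C. LiveBLAzer B/G FRET substrate then added for 2 h at room temperature before fluorescence reading.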
# [17] = target: Androgen receptor (Homo sapiens) (UniProt P10275); test: qHTS assay to identify small molecule agonists of the androgen receptor (AR) signaling pathway using the MDA cell line (AID 743040; note: nearly all actives have a fitted effect of over 20% in size; note: potency is the fitted concentration of half-maximal effect)
# Outline: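 Luminescence from ONE-Glo, read after 30 min at room temperature, reflects MMTV-driven luciferase in MDA-kb2 cells (AR- and GR-responsive). Treatment lasted 16 h at 37C, 0% CO2.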
# [18] = target: Androgen receptor (Homo sapiens) (UniProt P10275); test: qHTS assay to identify small molecule antagonists of the androgen receptor (AR) signaling pathway using the MDA cell line (AID 743042; note: nearly all actives have a fitted effect of over 55% in size)
# Outline: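 MDA-kb2 cells (human breast carcinoma, stably carrying an MMTV-luciferase reporter responsive to AR and GR) were plated at 3,000 cells/well and preincubated 5 hr at 37C, then given compound plus R1881 agonist for 16 h. ONE-Glo luminescence was read.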
# Sequence of Androgen receptor (Homo sapiens) (P10275 whole entry, looked up): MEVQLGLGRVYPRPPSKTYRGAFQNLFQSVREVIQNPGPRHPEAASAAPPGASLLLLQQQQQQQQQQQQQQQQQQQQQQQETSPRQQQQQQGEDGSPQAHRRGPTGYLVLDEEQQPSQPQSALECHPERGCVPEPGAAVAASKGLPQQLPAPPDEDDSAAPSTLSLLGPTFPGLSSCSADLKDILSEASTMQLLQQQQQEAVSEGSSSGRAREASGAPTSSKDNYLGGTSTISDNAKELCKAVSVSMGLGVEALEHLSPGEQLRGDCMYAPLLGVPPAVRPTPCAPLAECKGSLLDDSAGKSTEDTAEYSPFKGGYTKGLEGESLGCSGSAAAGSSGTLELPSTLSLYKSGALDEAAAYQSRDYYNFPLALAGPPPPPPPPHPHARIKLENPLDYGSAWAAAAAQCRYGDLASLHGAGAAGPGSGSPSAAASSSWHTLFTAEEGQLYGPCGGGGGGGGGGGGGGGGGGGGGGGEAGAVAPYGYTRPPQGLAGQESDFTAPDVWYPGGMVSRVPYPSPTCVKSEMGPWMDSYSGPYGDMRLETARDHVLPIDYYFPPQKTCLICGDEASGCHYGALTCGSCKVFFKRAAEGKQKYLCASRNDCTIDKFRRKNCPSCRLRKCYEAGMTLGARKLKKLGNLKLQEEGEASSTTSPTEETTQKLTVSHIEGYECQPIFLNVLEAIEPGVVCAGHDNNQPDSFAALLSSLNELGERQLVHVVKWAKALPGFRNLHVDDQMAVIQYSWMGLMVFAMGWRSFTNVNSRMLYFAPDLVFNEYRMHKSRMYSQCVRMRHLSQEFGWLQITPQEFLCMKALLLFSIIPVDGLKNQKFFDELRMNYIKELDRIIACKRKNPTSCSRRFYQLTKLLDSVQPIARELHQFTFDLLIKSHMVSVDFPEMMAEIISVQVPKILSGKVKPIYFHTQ
# Sequence of Glucocorticoid receptor (Homo sapiens) (P04150 whole entry, looked up): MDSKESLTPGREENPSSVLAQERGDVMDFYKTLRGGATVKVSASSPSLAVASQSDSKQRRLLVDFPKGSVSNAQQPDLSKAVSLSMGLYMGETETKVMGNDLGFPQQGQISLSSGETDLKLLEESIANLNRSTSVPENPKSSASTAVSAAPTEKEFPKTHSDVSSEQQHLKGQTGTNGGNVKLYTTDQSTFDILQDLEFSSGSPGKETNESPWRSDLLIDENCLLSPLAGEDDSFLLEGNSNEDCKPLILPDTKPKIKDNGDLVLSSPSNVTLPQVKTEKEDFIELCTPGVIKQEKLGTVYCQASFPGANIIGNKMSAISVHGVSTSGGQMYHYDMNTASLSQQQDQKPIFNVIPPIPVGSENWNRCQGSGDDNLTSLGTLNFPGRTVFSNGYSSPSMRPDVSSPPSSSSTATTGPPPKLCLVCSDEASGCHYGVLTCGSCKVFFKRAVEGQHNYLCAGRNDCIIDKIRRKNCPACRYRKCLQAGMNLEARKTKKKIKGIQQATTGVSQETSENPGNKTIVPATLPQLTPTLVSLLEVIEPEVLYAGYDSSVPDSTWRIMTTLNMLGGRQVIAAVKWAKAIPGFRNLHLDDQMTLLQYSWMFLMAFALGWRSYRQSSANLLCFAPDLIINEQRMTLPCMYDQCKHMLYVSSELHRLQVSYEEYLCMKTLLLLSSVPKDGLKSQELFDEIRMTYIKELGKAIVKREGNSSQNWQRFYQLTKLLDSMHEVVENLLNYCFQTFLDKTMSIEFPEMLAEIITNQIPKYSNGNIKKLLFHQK
compound,measurement,setting,value
Oc1ccc2c(c1)OC[C@@H](N1CCC(O)(c3ccc(F)cc3)CC1)[C@H]2O,outcome,[1],inactive
same,outcome,[2],inactive
same,outcome,[3],inactive
same,outcome,[4],inactive
same,Potency,[5],inactive
same,outcome,[6],inactive
same,Potency,[7],inactive
same,Potency,[8],inactive
same,Potency,[9],inactive
same,outcome,[10],inactive
same,outcome,[11],inactive
same,Potency,[12],inactive
COCCOC(=O)CC#N,outcome,[1],inactive
same,outcome,[2],inactive
same,outcome,[3],inactive
same,outcome,[4],inactive
same,Potency,[5],inactive
same,outcome,[6],inactive
same,Potency,[7],inactive
same,outcome,[10],inactive
same,Potency,[13],inactive
same,Potency,[14],inactive
same,Potency,[15],inactive
same,outcome,[11],inactive
same,Potency,[12],inactive
CCCCCCCCCCCl,outcome,[1],inactive
same,outcome,[2],inactive
same,outcome,[3],inactive
same,outcome,[4],inactive
same,Potency,[5],inactive
same,outcome,[6],inactive
same,Potency,[7],inactive
same,Potency,[8],inactive
same,Potency,[14],inactive
same,Potency,[15],inactive
same,outcome,[11],inactive
same,Potency,[12],inactive
CCCCCCCCCCC1CO1 (centres undefined),outcome,[1],inactive
same,outcome,[2],inactive
same,outcome,[3],inactive
same,outcome,[4],inactive
same,Potency,[5],inactive
same,outcome,[6],inactive
same,Potency,[7],inactive
same,outcome,[10],inactive
same,Potency,[14],68.6 µM (active)
same,outcome,[11],inactive
same,Potency,[12],inactive
FC(F)(F)C(F)(F)C(F)(F)C(F)(F)C(F)(F)C(F)(F)C(F)(F)C(F)(F)C(F)(F)C(F)(F)F,"fluorescence, % of fluorescein",[1],0.0789% [at 9.17 µM]
same,activity change,[2],0.0023% [at 9.17 µM]
same,"fluorescence, % of fluorescent control",[3],-0.0476% [at 9.17 µM]
same,"fluorescence, % of Rose Bengal",[4],-0.199% [at 9.17 µM]
same,"fluorescence, % of fluorescent control",[5],-0.151% [at 9.17 µM]
same,"fluorescence, % of fluorescein control",[6],0.0369% [at 9.17 µM]
same,"fluorescence, % of fluorescent control",[7],0.105% [at 9.17 µM]
same,activation,[8],-0.303% [at 6.9 µM]
same,"activity change, negative = inhibition",[9],-11.7% [at 7.04 µM]
same,"viability change, negative = cytotoxic",[10],-1.03% [at 7.04 µM]
same,"activity change, negative = cytotoxicity",[15],4.69% [at 8.55 µM]
same,"activity change, negative = cytotoxicity",[11],0.133% [at 7.04 µM]
same,"viability change, negative = cytotoxic",[12],6.81% [at 8.47 µM]
CC(C)(C)CC(C)(C)N,outcome,[1],inactive
same,outcome,[2],inactive
same,outcome,[3],inactive
same,outcome,[4],inactive
same,Potency,[5],inactive
same,outcome,[6],inactive
same,Potency,[7],inactive
same,Potency,[8],inactive
same,Potency,[9],inactive
same,outcome,[10],inactive
same,Potency,[13],inactive
same,Potency,[15],inactive
same,outcome,[11],inactive
same,Potency,[12],inactive
O=Cc1ccccc1[N+](=O)[O-],outcome,[1],inactive
same,outcome,[2],inactive
same,outcome,[3],inactive
same,outcome,[4],inactive
same,Potency,[5],inactive
same,outcome,[6],inactive
same,Potency,[7],inactive
same,Potency,[9],inactive
same,outcome,[10],inactive
same,outcome,[11],inactive
same,Potency,[12],inactive
CC(C)(O)Cc1ccccc1,outcome,[1],inactive
same,outcome,[2],inactive
same,outcome,[3],inactive
same,outcome,[4],inactive
same,Potency,[5],inactive
same,outcome,[6],inactive
same,Potency,[7],inactive
same,Potency,[9],inactive
same,outcome,[10],inactive
same,Potency,[13],inactive
same,Potency,[14],inactive
same,Potency,[15],inactive
same,outcome,[11],inactive
same,Potency,[12],inactive
CC/C=C\CCCCO,outcome,[1],inactive
same,outcome,[2],inactive
same,outcome,[3],inactive
same,outcome,[4],inactive
same,Potency,[5],inactive
same,outcome,[6],inactive
same,Potency,[7],inactive
same,outcome,[10],inactive
same,Potency,[13],inactive
same,outcome,[11],inactive
same,Potency,[12],inactive
CCC(C)OC(=O)N1CCCCC1CCO (centres undefined),outcome,[1],inactive
same,outcome,[2],inactive
same,outcome,[3],inactive
same,outcome,[4],inactive
same,Potency,[5],inactive
same,outcome,[6],inactive
same,Potency,[7],inactive
same,outcome,[10],inactive
same,Potency,[14],inactive
same,Potency,[15],inactive
same,outcome,[11],inactive
same,Potency,[12],inactive
CCCCNc1ccccc1,outcome,[1],inactive
same,outcome,[2],inactive
same,outcome,[3],inactive
same,outcome,[4],inactive
same,Potency,[5],inactive
same,outcome,[6],inactive
same,Potency,[7],inactive
same,Potency,[9],inactive
same,outcome,[10],inactive
same,Potency,[14],inactive
same,Potency,[15],inactive
same,outcome,[11],inactive
same,Potency,[16],inactive
same,Potency,[17],inactive
same,Potency,[12],inactive
same,outcome,[18],inactive
C1=C\CC/C=C\CC/C=C\CC/1,outcome,[1],inactive
same,outcome,[2],inactive
same,outcome,[3],inactive
same,outcome,[4],inactive
same,Potency,[5],inactive
same,Potency,[7],inactive
same,outcome,[10],inactive
same,Potency,[13],inactive
same,Potency,[14],inactive
same,Potency,[15],inactive
same,outcome,[11],inactive
same,Potency,[12],inactive
C#CC(C)(O)CC(C)C (centres undefined),outcome,[1],inactive
same,outcome,[2],inactive
same,outcome,[3],inactive
same,outcome,[4],inactive
same,Potency,[5],inactive
same,outcome,[6],inactive
same,Potency,[7],inactive
same,Potency,[9],inactive
same,outcome,[10],inactive
same,Potency,[13],inactive
same,Potency,[14],inactive
same,Potency,[15],inactive
same,outcome,[11],inactive
same,Potency,[12],inactive
CC(C)c1ccc2oc3nc(N)c(C(=O)O)cc3c(=O)c2c1,outcome,[1],inactive
same,outcome,[2],inactive
same,outcome,[3],inactive
same,outcome,[4],inactive
same,Potency,[5],inactive
same,outcome,[6],inactive
same,Potency,[7],inactive
same,Potency,[8],inactive
same,Potency,[9],inactive
same,outcome,[10],inactive
same,Potency,[13],inactive
same,Potency,[14],inactive
same,outcome,[11],inactive
same,Potency,[16],inactive
same,Potency,[17],11.9 µM (active)
same,Potency,[12],inactive
same,outcome,[18],inactive
CCCCCCC(=O)OCC,outcome,[1],inactive
same,outcome,[2],inactive
same,outcome,[3],inactive
same,outcome,[4],inactive
same,Potency,[5],inactive
same,outcome,[6],inactive
same,Potency,[7],inactive
same,outcome,[10],inactive
same,Potency,[13],inactive
same,Potency,[15],inactive
same,outcome,[11],inactive
same,Potency,[12],inactive
